# PubChem BioAssay
# Calls of active or inactive are those of the source. Unless noted, how the calls were made is not given here.
# What was measured:
# [1] = compounds binding Alexa647 anti-His antibody – biochemical, small-molecule microarray, 635 nm fluorescence, artefact control for SMM control protein annotation, primary screen (AID 1128); conditions: higher = more signal;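 further: score merges feature fluorescence with signal-to-noise for each printed compound spot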
# [2] = system: Human papillomavirus type 1a E7 protein (residues 1-88); test: HPV1a E7 small-molecule binders, primary screen, biochemical, small-molecule microarray, residues 1-88, 635 nm (AID 1129); conditions: small-molecule microarray binding, fluorescence 635 nm; higher = more signal
# [3] = target: Focal adhesion kinase 1 (Homo sapiens) (UniProt Q05397); test: PTK2 protein binding on printed compound slides – biochemical, small-molecule microarray, 635/667 nm fluorescence, BSA, DTT, primary screen (AID 1130); conditions: 635 nm fluorescence, higher = more signal;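 further: composite of spot emission at 667 nm and signal to noise over triplicate slides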
# [4] = system: Fibrinogen (Alexa647-labelled); test: Alexa647-fibrinogen binding to printed small molecules – biochemical, small-molecule microarray, 635/667 nm fluorescence, artefact control for SMM control-protein annotation, profiling panel (AID 1131); conditions: fibrinogen-A647 binding fluorescence, higher = more signal;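 further: z-score merges 667 nm fluorescence with per-spot signal-to-noise over triplicate slides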
# [5] = target: Follistatin (Homo sapiens) (UniProt P19883); test: FST protein binding to printed compounds – biochemical, small-molecule microarray, 635/667 nm fluorescence, primary screen (AID 1132); conditions: 635 nm fluorescence, higher = more signal
# [6] = target: Fibroblast growth factor 2 (Homo sapiens) (UniProt P09038); test: basic fibroblast growth factor binding to printed compounds – biochemical, small-molecule microarray, 635/667 nm fluorescence, primary screen (AID 1133); conditions: FGF2, fluorescence 635/667, higher = more signal
# [7] = JC-1 mitochondrial potential readout, lung cancer cells – cell-based, A549, JC-1 fluorescence, basal, 24 h, 100 nL, profiling panel (AID 1138); conditions: higher = more signal;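 further: A549 lung adenocarcinoma cells under basal conditions with no added stimulus; test concentration not given here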
# Lefty1 = Lefty1 protein binding to printed compounds – biochemical, small-molecule microarray, 635/667 nm fluorescence, primary screen (AID 1139); conditions: fluorescence 635/667, higher = more signal
# [8] = system: wheat germ agglutinin (Triticum aestivum), Alexa647-labelled; test: Alexa647-WGA lectin binding to printed small molecules – biochemical, small-molecule microarray, 635/667 nm fluorescence, artefact control for SMM control-protein annotation, profiling panel (AID 1140); conditions: WGA-A647 binding, 635 nm fluorescence, higher = more signal;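 further: score merges 667 nm feature emission with signal to noise over triplicate slides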
# [9] = target: Luciferin 4-monooxygenase (Photinus pyralis) (UniProt P08659); test: inhibition of purified Photinus pyralis luciferase – biochemical, luminescence, purified enzyme, 2006 set, primary screen (AID 1141); conditions: purified firefly luciferase, SteadyGlo luminescence, 30 min; higher = more signal, called active from +8 up or from −8 down;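 further: cell-free assay with purified firefly luciferase at 100 ng per well in PBS; test concentration not given here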
# [10] = system: Wnt5a (protein binding on small-molecule microarray); test: small molecules binding Wnt5a protein – biophysical, small-molecule microarray, 635/667 nm fluorescence, primary screen (AID 1142); conditions: 635 nm fluorescence, higher = more signal;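 further: fluorescence read at 667 nm with signal to noise per printed feature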
# [11] = ATP-based viability of Huh7 replicon cells – cell-based, CellTiter-Glo luminescence, basal, 48 h, cytotoxicity control for HCV replication inhibitor project, primary screen (AID 1143); conditions: higher = more signal, called active from +8 up or from −8 down;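 further: Huh7 hepatoma cells carrying a hepatitis C replication reporter with no stimulus; test concentration not given here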
# [12] = Pseudomonas biofilm growth suppression – PAO1 strain, BacTiter-Glo luminescence, LB-PBS, primary screen (AID 1144); conditions: P. aeruginosa PAO1 biofilm, 12 h, higher = more signal
# [13] = basal CRE-LacZ reporter activity in PC12 – cell-based, unstimulated, primary screen (AID 1145); conditions: no forskolin, luminescence, 4.5 h, higher = more signal, called active from +8 up or from −8 down
# [14] = forskolin-driven CRE-LacZ activity in PC12 – cell-based, CRE-LacZ reporter, forskolin-stimulated, primary screen (AID 1146); conditions: luminescence, 4.5 h, higher = more signal, called active from +8 up or from −8 down;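 further: PC12 cells with 6xCRE LacZ reporter stimulated by forskolin 10 µM; beta-galactosidase reporter signal reflecting CREB driven transcription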
# [15] = target: Streptavidin (Streptomyces avidinii) (UniProt P22629); test: compounds binding control protein streptavidin – biophysical, small-molecule microarray, 635/667 nm fluorescence, artefact control for SMM compound annotation, primary screen (AID 1147); conditions: higher = more signal;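 further: signal reflects streptavidin binding to arrayed compounds as a control protein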
# [16] = probe aInhba binding on compound microarray – biochemical, small-molecule microarray, 635/667 nm fluorescence, primary screen (AID 1148); conditions: higher = more signal;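 further: score merges 667nm spot fluorescence with signal-to-noise for antibody binding to printed compounds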
# Torsin-1A (Homo sapiens) [17] = target: Torsin-1A (Homo sapiens) (UniProt O14656); test: TOR1A wild-type binding on microarray – cell lysate, small-molecule microarray, lysate, 635/667 nm, primary screen (AID 1149); conditions: COS7 hTOR1A-WT lysate, 635 nm fluorescence, higher = more signal
# Torsin-1A (Homo sapiens) [18] = target: Torsin-1A (Homo sapiens) (UniProt O14656); test: torsin A mutant lysate binding on microarrays – cell lysate, small-molecule microarray, COS7 lysate, 635/667 nm fluorescence, primary screen (AID 1150); conditions: COS7 hTOR1A mutant lysate, 635 nm fluorescence, higher = more signal;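 further: score pools 667 nm emission and signal to noise measuring lysate protein binding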
# [19] = system: Sonic hedgehog protein (Shh); test: Sonic hedgehog microarray binding compounds – biochemical, small-molecule microarray, 635/667 nm fluorescence, primary screen (AID 1151); conditions: 635 nm fluorescence, higher = more signal;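 further: Shh protein binding to compounds spotted on small-molecule microarray slides; score combines spot fluorescence intensity with signal-to-noise across triplicate slides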
# Sequence of Torsin-1A (Homo sapiens) (O14656 whole entry, looked up): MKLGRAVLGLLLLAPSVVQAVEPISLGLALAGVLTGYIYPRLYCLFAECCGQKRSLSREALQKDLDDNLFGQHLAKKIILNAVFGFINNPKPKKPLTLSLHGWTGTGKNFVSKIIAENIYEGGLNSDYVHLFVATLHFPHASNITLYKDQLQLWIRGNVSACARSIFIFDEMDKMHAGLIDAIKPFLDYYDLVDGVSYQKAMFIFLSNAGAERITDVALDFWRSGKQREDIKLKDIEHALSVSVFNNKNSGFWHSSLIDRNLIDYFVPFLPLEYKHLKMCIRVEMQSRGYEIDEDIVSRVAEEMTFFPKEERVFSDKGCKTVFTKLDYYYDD
# Sequence of Follistatin (Homo sapiens) (P19883 whole entry, looked up): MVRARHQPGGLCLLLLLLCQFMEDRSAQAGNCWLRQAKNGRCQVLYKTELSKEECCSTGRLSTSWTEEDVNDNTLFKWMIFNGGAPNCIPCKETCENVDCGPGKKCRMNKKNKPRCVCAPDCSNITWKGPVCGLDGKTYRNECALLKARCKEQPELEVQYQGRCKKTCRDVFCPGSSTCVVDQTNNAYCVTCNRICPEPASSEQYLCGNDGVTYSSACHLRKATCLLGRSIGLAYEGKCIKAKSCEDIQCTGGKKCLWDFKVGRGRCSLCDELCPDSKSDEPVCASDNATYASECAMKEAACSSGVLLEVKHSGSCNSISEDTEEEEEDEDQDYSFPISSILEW
# Sequence of Fibroblast growth factor 2 (Homo sapiens) (P09038 whole entry, looked up): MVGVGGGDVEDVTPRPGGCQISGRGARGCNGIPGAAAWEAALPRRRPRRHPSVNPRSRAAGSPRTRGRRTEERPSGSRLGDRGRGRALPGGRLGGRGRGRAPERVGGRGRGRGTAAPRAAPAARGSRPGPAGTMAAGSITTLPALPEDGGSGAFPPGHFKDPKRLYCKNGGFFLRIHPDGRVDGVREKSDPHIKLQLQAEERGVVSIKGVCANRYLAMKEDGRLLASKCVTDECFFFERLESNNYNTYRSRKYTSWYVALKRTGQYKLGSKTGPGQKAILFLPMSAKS
# Sequence of Focal adhesion kinase 1 (Homo sapiens) (Q05397 whole entry, looked up): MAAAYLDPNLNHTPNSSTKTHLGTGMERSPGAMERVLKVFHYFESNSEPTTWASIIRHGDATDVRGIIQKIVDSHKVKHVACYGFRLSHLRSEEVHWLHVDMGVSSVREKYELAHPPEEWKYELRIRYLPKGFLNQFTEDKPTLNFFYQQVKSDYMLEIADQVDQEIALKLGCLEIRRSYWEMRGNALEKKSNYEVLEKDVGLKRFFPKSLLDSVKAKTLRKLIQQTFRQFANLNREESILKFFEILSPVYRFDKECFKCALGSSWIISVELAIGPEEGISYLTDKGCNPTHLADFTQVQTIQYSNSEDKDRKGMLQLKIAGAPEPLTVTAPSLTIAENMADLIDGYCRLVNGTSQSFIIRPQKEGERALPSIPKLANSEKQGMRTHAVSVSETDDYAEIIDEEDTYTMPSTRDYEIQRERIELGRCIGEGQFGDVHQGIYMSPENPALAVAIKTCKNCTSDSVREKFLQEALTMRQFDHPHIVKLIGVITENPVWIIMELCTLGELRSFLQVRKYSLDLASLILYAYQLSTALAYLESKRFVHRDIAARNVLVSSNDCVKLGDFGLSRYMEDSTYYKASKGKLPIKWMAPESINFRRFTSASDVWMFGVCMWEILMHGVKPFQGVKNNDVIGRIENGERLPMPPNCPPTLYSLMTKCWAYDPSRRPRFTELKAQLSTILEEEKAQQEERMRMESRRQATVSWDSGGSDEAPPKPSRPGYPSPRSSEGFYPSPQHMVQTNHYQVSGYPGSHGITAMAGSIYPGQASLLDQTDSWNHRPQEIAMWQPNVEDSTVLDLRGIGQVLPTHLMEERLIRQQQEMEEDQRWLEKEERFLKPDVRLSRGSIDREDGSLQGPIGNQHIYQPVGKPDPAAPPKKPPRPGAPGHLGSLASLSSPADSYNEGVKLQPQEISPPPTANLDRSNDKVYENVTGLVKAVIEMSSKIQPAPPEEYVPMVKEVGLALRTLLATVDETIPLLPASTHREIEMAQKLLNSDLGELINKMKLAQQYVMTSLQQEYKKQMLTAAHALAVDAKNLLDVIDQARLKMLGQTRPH
# Sequence of Streptavidin (Streptomyces avidinii) (P22629 whole entry, looked up): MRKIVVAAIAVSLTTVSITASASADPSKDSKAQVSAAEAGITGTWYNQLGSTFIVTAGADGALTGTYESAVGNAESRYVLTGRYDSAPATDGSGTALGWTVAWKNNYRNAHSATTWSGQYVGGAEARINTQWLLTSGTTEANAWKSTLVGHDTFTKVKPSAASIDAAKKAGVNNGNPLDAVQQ
# Sequence of Luciferin 4-monooxygenase (Photinus pyralis) (P08659 whole entry, looked up): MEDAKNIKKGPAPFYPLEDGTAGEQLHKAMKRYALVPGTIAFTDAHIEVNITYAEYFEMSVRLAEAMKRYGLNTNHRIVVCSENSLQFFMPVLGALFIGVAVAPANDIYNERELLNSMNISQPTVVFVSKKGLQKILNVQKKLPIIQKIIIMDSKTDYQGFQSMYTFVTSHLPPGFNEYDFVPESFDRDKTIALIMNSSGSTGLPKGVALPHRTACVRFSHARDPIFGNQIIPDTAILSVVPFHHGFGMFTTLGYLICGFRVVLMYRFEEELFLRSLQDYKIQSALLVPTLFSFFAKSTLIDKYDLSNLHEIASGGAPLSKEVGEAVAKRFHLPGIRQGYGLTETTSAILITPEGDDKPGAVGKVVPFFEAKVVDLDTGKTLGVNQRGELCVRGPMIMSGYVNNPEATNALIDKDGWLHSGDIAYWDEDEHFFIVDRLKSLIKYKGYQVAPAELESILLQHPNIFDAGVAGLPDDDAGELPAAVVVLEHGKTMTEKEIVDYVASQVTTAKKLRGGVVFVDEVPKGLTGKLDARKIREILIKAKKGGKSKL
Structure (SMILES),composite z-score [1],composite z-score [2],composite z-score [3],composite z-score [4],composite z-score [5],composite z-score [6],z-score [7],composite z-score (Lefty1),composite z-score [8],z-score [9],composite z-score [10],z-score [11],z-score [12],z-score [13],z-score [14],composite z-score [15],composite z-score [16],composite z-score (Torsin-1A (Homo sapiens) [17]),composite z-score (Torsin-1A (Homo sapiens) [18]),composite z-score [19]
CN1C(=O)C2C=CC(C(O)C3CCCCC3)N(N(c3ccccc3)c3ccccc3)C2C1=O (stereo not given),-0.392,-1.14,0.0064,-0.702,-0.885,-0.732,0.131,-1.6,0.517,0.135 (inactive),0.0957,0.673 (inactive),0.0683 (inactive),-0.333 (inactive),0.355 (inactive),-0.0316,0.596,-0.08,0.0415,-0.298
CCOC(=O)C1=CC[C@@H](c2ccccc2)N(S(=O)(=O)c2ccc(C)cc2)[C@H]1C=C(C)C,0.875,1.22,0.503,0.911,0.97,0.481,2.58,0.811,0.546,2.12 (inactive),0.367,-4.76 (inactive),0.514 (inactive),-0.378 (inactive),0.807 (inactive),1.44,0.246,0.258,1.46,0.839
Cc1ccc(-c2cccc(=O)o2)cc1,-1.57,-0.935,-0.404,-0.551,0.272,0.156,-0.241,-0.33,-0.233,-1.23 (inactive),0.796,-0.0525 (inactive),1.07 (inactive),-0.322 (inactive),0.699 (inactive),-0.317,-0.0523,-0.495,-0.173,-0.0613
COc1cc(NN2C(C(O)c3ccc(I)cc3)C=CC3C(=O)N(C)C(=O)C32)cc(OC)c1OC (stereo not given),2.61,0.351,1.2,-0.472,-0.0712,-0.893,0.223,-0.595,0.701,-0.977 (inactive),0.212,-2.58 (inactive),-0.126 (inactive),-0.326 (inactive),-0.445 (inactive),-0.105,0.0074,-0.442,1.42,-0.441
CCOC(=O)C[C@H]1[C@H](OC(=O)Cc2ccc3c(c2)OCO3)[C@@H](NC(=O)c2ccccc2)c2cc(OCCCO)ccc2N1C(=O)c1ccc2ccccc2n1,0.0936,0.445,-0.0584,0.204,0.166,0.77,0.925,0.447,0.473,-1.43 (inactive),-0.112,-0.629 (inactive),0.581 (inactive),11 (active),-0.981 (inactive),0.965,-0.0418,0.0426,1.19,0.844
O=C1O[C@@H](c2ccccc2)[C@@H](c2ccccc2)N2[C@@H](c3ccc(O)cc3)[C@]3(C(=O)Nc4ccc(C#CC5(O)CCCCCC5)cc43)[C@@H](C(=O)N3CCN(c4ncccn4)CC3)[C@H]12,1.69,1.22,0.56,0.925,0.642,0.385,-0.243,0.441,0.601,1.04 (inactive),0.149,-1.37 (inactive),-0.775 (inactive),-0.231 (inactive),0.204 (inactive),0.849,-0.144,1.42,0.743,0.358
C[N+](C)(C)CCCCCCNC(=O)[C@@H]1C[C@@H]2C(=O)NCC(=O)N2[C@@H]1c1cccc(OCCO)c1,1.4,0.044,1.18,0.615,1.38,1.33,-0.842,1.28,0.571,0.801 (inactive),0.338,-3.36 (inactive),-1.82 (inactive),-0.797 (inactive),-0.933 (inactive),-0.357,-0.0986,0.335,-0.371,2.16
COCCOC(=O)N1C(=O)[C@@]2(c3cc(C#CC4(O)CCCCCC4)ccc31)[C@H](C(=O)N1CCc3cc(OC)c(OC)cc3C1)[C@H]1C(=O)O[C@H](c3ccccc3)[C@H](c3ccccc3)N1[C@@H]2c1ccccc1OCCO,1.07,1.17,0.32,0.608,1.36,1.48,-0.651,1.28,0.859,-1.72 (inactive),0.855,-2.18 (inactive),1.66 (inactive),0.0736 (inactive),3.93 (inactive),0.149,0.448,0.0869,0.326,1.29
CC(C)C[C@@H]1NC(=O)[C@@]23C(=O)N[C@@H](Cc4ccccc4)C2[C@H](C)[C@@]2(C)O[C@H]2C3/C=C/C/C=C\CNC(=O)[C@@H]2CCCN2C1=O (stereo not given in full),0.886,-1.05,-0.0278,-0.94,0.368,0.392,0.579,0.571,-0.299,0.0046 (inactive),-0.0917,-0.577 (inactive),0.595 (inactive),1.12 (inactive),-0.2 (inactive),-0.767,0.0051,0.249,0.0725,0.468
CN(C)CCCC[C@@H]1NC(=O)[C@H]2C[C@@H](C(=O)NCCCCCCNC(=O)CS)[C@@H](c3ccc(O)cc3)N2C1=O,0.135,0.0218,1.05,-0.934,1.32,0.804,-0.685,0.628,-0.149,0.78 (inactive),-0.261,-0.898 (inactive),-0.113 (inactive),-1.21 (inactive),-0.887 (inactive),-1.05,-0.224,1.13,0.753,1.92
